The source holds several records for some structures; these can differ, active in one and inactive in another. Calls of active or inactive are those of the source. The calls were made as follows: active = hit-call score of the fitted dose curve at least 0.9, where 1 is the maximum; inactive = score below 0.9.

Read-out in the assay: Monocyte Chemoattractant Protein-1 (MCP1), CCL2 (gene 6347)
Briefly: BSK_3C_MCP1: BioMAP Diversity Plus: 3C Assay for Monocyte Chemoattractant Protein-1 (MCP1) Biomarker Activity (AID 2283017). The conditions noted are these: primary human endothelial cells (HUVEC); actives raise or lower the signal. The method, then: BSK_3C is a cell-based, multiplexed-readout assay that uses umbilical vein endothelium, a human vascular primary cell, with measurements taken at 24 hours after chemical dosing in a 96-well plate.BSK_3C_MCP1 is an assay component measured in the BSK_3C assay. It measures MCP-1 antibody related to regulation of gene expression using ELISA technology.Data from the assay component BSK_3C_MCP1 was analyzed into 1 assay endpoint. This assay endpoint, BSK_3C_MCP1, was analyzed with bidirectional fitting relative to DMSO as the negative control and baseline of activity. Using a type of binding reporter, gain or loss-of-signal activity can be used to understand changes in the signaling as they relate to the gene CCL2. Furthermore, this assay endpoint can be referred to as a primary readout, because this assay has produced multiple assay endpoints where this one serves a signaling function. To generalize the intended target to other relatable targets, this assay endpoint is annotated to the cytokine intended target family, where the subfamily is chemotactic factor.
The levels of cell surface (or secreted, indicated by the prefix "s") biomarker endpoints were measured by ELISA. Overt cytotoxicity to cells in confluent adherent cultures (all systems other than the BT system) was assessed by measuring total protein levels using sulforhodamine B (SRB) staining in parallel cultures at the time of biomarker measurements, indicated as SRB endpoints. For proliferation assays for adherent cell types, individual cell types are cultured at sub-confluence and relative cell numbers quantified by SRB staining at time points optimized for each system (48 h: 3C and CASM3C systems; 72 h: BT and HDF3CGF systems; 96 h: SAg system). SRB was performed by staining cells with 0.1% SRB after fixation with 10% TCA and reading wells at 560 nm.Viability and proliferation of PBMC (T cells) was quantified by Alamar Blue reduction for the SAg and BT systems. For PBMC viability (referred to as PBMC Cytotoxicity within the assay endpoint names), cells were plated (75,000/well in a 96-well plate) and then chemical samples added for 1 h before addition of activators, SEB and TSST-1 (20 ng/mL final concentration each). Cells were incubated for 90 h. Then, Alamar Blue (20 uL/well) (Invitrogen, Cat DAL1100) was added for 6 h, and the plates were read with a fluorescence microplate reader at 546/580 nm (excitation/emission). For PBMC proliferation, cells were plated and activated as above but incubated for only 16 h prior to addition of Alamar Blue. Plates were read after 6 h.
On to `OCc1ccco1`, for which the outcome was inactive.
With `O=[N+]([O-])c1ccc2c3c(cccc13)CC2`, the outcome was inactive.
With `COC[C@H](C)N(C(=O)CCl)c1c(C)csc1C`, the result was inactive.
Consider `O=C(O)C(F)(F)C(F)(F)C(F)(F)C(F)(F)C(F)(F)C(F)(F)C(F)(F)C(F)(F)C(F)(F)C(F)(F)F`, for which the outcome was inactive and the AC50 is 30.7 µM (active).
In the case of `CCCCCCCCc1ccc(O)cc1`, the AC50 was 34.1 µM (active).
With `Nc1ncc([N+](=O)[O-])s1`, the outcome was inactive.
Still for that read-out and setting: in the case of `NC(=S)Nc1ccccc1` it was “inactive”; in that of `CCCCCCCCC(=O)NCc1ccc(O)c(OC)c1`, “inactive”; in that of `O=S(=O)(c1ccc(Cl)cc1)c1ccc(Cl)cc1`, “inactive”.
As to `O=Cc1cccc(Oc2ccccc2)c1`, the result was inactive.
Same read-out and setting: next, `BrCCBr`: “inactive”.
Turning to `O=C(OC1CCCCC1)c1ccccc1C(=O)OC1CCCCC1`, the AC50 was 11.7 µM (active).
For `Oc1cccc2cccnc12`, the result was inactive.
Turning to `CCOP(=S)(OCC)SCCS(=O)(=O)CC`, the outcome was inactive.
On to `O=C(O)CCC(F)(C(F)(F)F)C(F)(F)F`, for which the result was inactive.
In the case of `COP(=S)(OC)Oc1ccc(Sc2ccc(OP(=S)(OC)OC)cc2)cc1`, the AC50 was 27.1 µM (active).
As to `CC(=O)[O][Hg][c]1ccccc1`, the AC50 was 0.964 µM (active).
For `CC(C)c1ccc(CO)cc1`, the result was inactive.
On the same count and under the same terms, in the case of `COP(=S)(OC)Oc1cc(Cl)c(Cl)cc1Cl` it was “inactive”.
`CC(=O)OC(c1ccccc1)C(Cl)(Cl)Cl` (stereo not given): the outcome was inactive.
For `CC(C)CCCCCCOC(=O)c1ccccc1C(=O)OCCCCCCC(C)C`, the outcome was inactive.
Turning to `Nc1ccc(-c2ccc(N)c(Cl)c2)cc1Cl`, the result was inactive.
`COP(=S)(OC)Oc1c(Cl)cc(C)cc1Cl`: the AC50 was 31.4 µM (active).
Turning to `Nc1cccc2ccccc12`, the outcome was inactive.
Take `COc1cc(-c2ccc(N)c(OC)c2)ccc1N`: the AC50 is 30 µM (active) and the result was inactive.
With `CC(C)(OO)c1ccccc1`, the outcome was inactive.
On to `O=C(O)C(Cl)(Cl)Cl`, for which the outcome was inactive.
For `CCOP(=S)(OCC)SCSP(=S)(OCC)OCC`, the result was inactive.
On to `CN(C)N=O`, for which the result was inactive.
Take `CC1(C)Cc2cccc(O)c2O1`: the outcome was inactive.
Regarding `CCC(C)(C)c1ccc(O)c(C(C)(C)CC)c1`, the half-maximal activity concentration (AC50) is 9.92 µM (active).
With `CC12CC1(C)C(=O)N(c1cc(Cl)cc(Cl)c1)C2=O` (stereo not given), the result was inactive.
Turning to `CCN1CCC2(CC1)COc1cc3c(cc12)N(C(=O)c1ccc(-c2ccc(-c4nnc(C)o4)cc2C)cc1)CC3`, the AC50 is 14 µM (active).
Same read-out and setting: next, `Oc1c(I)cc(I)cc1I`: 11.9 µM (active); `CC(C)(c1ccccc1)c1ccc(O)c(C(C)(C)c2ccccc2)c1`: 10.8 µM (active).
`Oc1ccc(-c2ccccc2)cc1`: the result was inactive.
As for `COP(=S)(OC)Oc1ccc(S(=O)(=O)N(C)C)cc1`, the outcome was inactive.
Same read-out and setting: next, `NC(=O)O`: “inactive”.

As usually defined, the AC50 is the concentration at which the activity in the assay is half-maximal.

The values above are taken from PubChem BioAssay (EPA / NIEHS).
